Data as given in article PMC10812921, “Transcriptional Coactivator BOB1 (OBF1, OCA-B) Modulates the Specificity of DNA Recognition by the POU-Domain Factors OCT1 and OCT2 in a Monomeric Configuration”.

Key:
POU1 (OCT1 POU domain) = POU1 (OCT1 POU domain) (human, UniProt P14859 260-458); test: EMSA-SELEX-seq; no BOB1; 20 mM Tris-HCl pH 7.6, 140 mM NaCl, 10% glycerol, 0.5 mM EDTA, 0.05% Triton X-100, 0.1 mg/mL BSA, 0.1 mg/mL poly(dI-dC), 5 mM DTT, room temperature, 20 min; high values mean tight binding; details: protein: recombinant; dsDNA, one strand shown
Outline: (§1)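 With or without 28 ng coactivator protein, 30 ng of tagged POU-domain protein was combined with 300 ng of a PCR-amplified double-stranded random 35-nt library in 20 μL Tris–HCl pH 7.6 binding buffer for 20 min at RT. The protein came from E. coli BL21 and had been purified under denaturing conditions and renatured. Four rounds of cutting complex bands from native 6% PAGE, elution and PCR amplification preceded Illumina sequencing. The binding preference figure is the percentage of sequenced 8-mers matching a motif pattern.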

POU2 (OCT2 POU domain) = target: T1, POU2 (OCT2 POU domain) (human, UniProt P09086 175-386); test: as above; details: protein: recombinant; dsDNA, one strand shown
T1 sequence: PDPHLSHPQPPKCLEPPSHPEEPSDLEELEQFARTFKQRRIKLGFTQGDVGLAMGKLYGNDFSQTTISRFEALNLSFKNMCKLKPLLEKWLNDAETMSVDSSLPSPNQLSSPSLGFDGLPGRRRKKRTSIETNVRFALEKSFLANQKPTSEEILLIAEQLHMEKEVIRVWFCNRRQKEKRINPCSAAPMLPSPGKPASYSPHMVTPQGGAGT
Outline: as §1

[1] = target: POU1 (OCT1 POU domain);BOB1 (OBF1, OCA-B) (human;human, UniProt P14859;Q16633 260-458;1-256, |); test: EMSA-SELEX-seq; with BOB1 (ternary complex band); 20 mM Tris-HCl pH 7.6, 140 mM NaCl, 10% glycerol, 0.5 mM EDTA, 0.05% Triton X-100, 0.1 mg/mL BSA, 0.1 mg/mL poly(dI-dC), 5 mM DTT, room temperature, 20 min; high values mean tight binding; details: protein: recombinant;recombinant; copies: 1;1; dsDNA, one strand shown
Outline: as §1

[2] = target: T2, POU2 (OCT2 POU domain);BOB1 (OBF1, OCA-B) (human;human, UniProt P09086;Q16633 175-386;1-256, |); test: as above; details: protein: recombinant;recombinant; copies: 1;1; dsDNA, one strand shown
T2 sequence 1: T1 sequence
T2 sequence 2: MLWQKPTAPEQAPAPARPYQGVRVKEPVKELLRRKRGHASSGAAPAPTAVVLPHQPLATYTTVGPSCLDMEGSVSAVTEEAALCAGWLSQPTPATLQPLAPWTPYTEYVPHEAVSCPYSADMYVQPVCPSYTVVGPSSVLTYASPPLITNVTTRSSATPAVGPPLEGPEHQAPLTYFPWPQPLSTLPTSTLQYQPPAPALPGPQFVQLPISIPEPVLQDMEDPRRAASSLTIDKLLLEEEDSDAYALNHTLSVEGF
Outline: as §1

Sequence of POU1 (OCT1 POU domain) (P14859 260-458): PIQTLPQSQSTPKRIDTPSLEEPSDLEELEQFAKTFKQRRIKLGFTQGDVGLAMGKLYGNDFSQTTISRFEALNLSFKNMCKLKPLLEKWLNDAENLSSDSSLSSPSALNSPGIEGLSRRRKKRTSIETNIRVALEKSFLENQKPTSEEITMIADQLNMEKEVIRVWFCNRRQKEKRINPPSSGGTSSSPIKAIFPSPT

Row | Sequence | binding signal (POU1 (OCT1 POU domain)) | binding signal (POU2 (OCT2 POU domain)) | binding signal [1] | binding signal [2]
1 | ATAGTAAC | 0.0282 % of ANNNNAAN 8-mers | 0.0414 % of ANNNNAAN 8-mers | 0.023 % of ANNNNAAN 8-mers | 0.038 % of ANNNNAAN 8-mers
2 | ATCGAAAG | 0.0294 % of ANNNNAAN 8-mers | 0.0288 % of ANNNNAAN 8-mers | 0.0379 % of ANNNNAAN 8-mers | 0.0272 % of ANNNNAAN 8-mers
3 | ACTCTAAA | 0.0271 % of ANNNNAAN 8-mers | 0.0299 % of ANNNNAAN 8-mers | 0.0285 % of ANNNNAAN 8-mers | 0.0248 % of ANNNNAAN 8-mers
4 | AACTCAAG | 0.0194 % of ANNNNAAN 8-mers | 0.0219 % of ANNNNAAN 8-mers | 0.0164 % of ANNNNAAN 8-mers | 0.0289 % of ANNNNAAN 8-mers
5 | ACAGTAAA | 0.0481 % of ANNNNAAN 8-mers | 0.0414 % of ANNNNAAN 8-mers | 0.0531 % of ANNNNAAN 8-mers | 0.0338 % of ANNNNAAN 8-mers
6 | AGCGAAAG | 0.0248 % of ANNNNAAN 8-mers | 0.0242 % of ANNNNAAN 8-mers | 0.0332 % of ANNNNAAN 8-mers | 0.0239 % of ANNNNAAN 8-mers
7 | ATGCTAAC | 0.0671 % of ANNNNAAN 8-mers | 0.0949 % of ANNNNAAN 8-mers | 0.0347 % of ANNNNAAN 8-mers | 0.0495 % of ANNNNAAN 8-mers
8 | AAACCAAC | 0.0206 % of ANNNNAAN 8-mers | 0.0104 % of ANNNNAAN 8-mers | 0.0199 % of ANNNNAAN 8-mers | 0.0215 % of ANNNNAAN 8-mers
9 | ATGTGAAT | 0.138 % of ANNNNAAN 8-mers | 0.158 % of ANNNNAAN 8-mers | 0.0921 % of ANNNNAAN 8-mers | 0.134 % of ANNNNAAN 8-mers
10 | ATCCTAAC | 0.0172 % of ANNNNAAN 8-mers | 0.0299 % of ANNNNAAN 8-mers | 0.023 % of ANNNNAAN 8-mers | 0.0355 % of ANNNNAAN 8-mers
11 | ACTATAAA | 0.0439 % of ANNNNAAN 8-mers | 0.0403 % of ANNNNAAN 8-mers | 0.041 % of ANNNNAAN 8-mers | 0.0421 % of ANNNNAAN 8-mers
12 | AGGAAAAA | 0.134 % of ANNNNAAN 8-mers | 0.0909 % of ANNNNAAN 8-mers | 0.18 % of ANNNNAAN 8-mers | 0.102 % of ANNNNAAN 8-mers
13 | ACTGGAAA | 0.0362 % of ANNNNAAN 8-mers | 0.0328 % of ANNNNAAN 8-mers | 0.0375 % of ANNNNAAN 8-mers | 0.0429 % of ANNNNAAN 8-mers
14 | AGTCAAAG | 0.116 % of ANNNNAAN 8-mers | 0.0748 % of ANNNNAAN 8-mers | 0.187 % of ANNNNAAN 8-mers | 0.0966 % of ANNNNAAN 8-mers
15 | ATAACAAA | 0.098 % of ANNNNAAN 8-mers | 0.0909 % of ANNNNAAN 8-mers | 0.1 % of ANNNNAAN 8-mers | 0.0883 % of ANNNNAAN 8-mers
16 | ACACTAAA | 0.0256 % of ANNNNAAN 8-mers | 0.0293 % of ANNNNAAN 8-mers | 0.0273 % of ANNNNAAN 8-mers | 0.0173 % of ANNNNAAN 8-mers

Row | Sequence | binding signal (POU1 (OCT1 POU domain)) | binding signal (POU2 (OCT2 POU domain)) | binding signal [1] | binding signal [2]
17 | AGCACAAA | 0.0256 % of ANNNNAAN 8-mers | 0.0242 % of ANNNNAAN 8-mers | 0.0277 % of ANNNNAAN 8-mers | 0.033 % of ANNNNAAN 8-mers
18 | ACGTTAAC | 0.024 % of ANNNNAAN 8-mers | 0.0316 % of ANNNNAAN 8-mers | 0.0234 % of ANNNNAAN 8-mers | 0.0289 % of ANNNNAAN 8-mers
19 | AAGTGAAC | 0.0233 % of ANNNNAAN 8-mers | 0.0305 % of ANNNNAAN 8-mers | 0.0254 % of ANNNNAAN 8-mers | 0.0388 % of ANNNNAAN 8-mers
20 | ACAGTAAC | 0.0149 % of ANNNNAAN 8-mers | 0.0242 % of ANNNNAAN 8-mers | 0.0148 % of ANNNNAAN 8-mers | 0.0149 % of ANNNNAAN 8-mers
21 | AACCCAAT | 0.0206 % of ANNNNAAN 8-mers | 0.019 % of ANNNNAAN 8-mers | 0.0273 % of ANNNNAAN 8-mers | 0.0223 % of ANNNNAAN 8-mers
22 | ACGTCAAA | 0.0271 % of ANNNNAAN 8-mers | 0.0178 % of ANNNNAAN 8-mers | 0.0371 % of ANNNNAAN 8-mers | 0.0173 % of ANNNNAAN 8-mers
23 | AACTTAAT | 0.0995 % of ANNNNAAN 8-mers | 0.117 % of ANNNNAAN 8-mers | 0.0613 % of ANNNNAAN 8-mers | 0.0677 % of ANNNNAAN 8-mers
24 | AACGGAAA | 0.0561 % of ANNNNAAN 8-mers | 0.0552 % of ANNNNAAN 8-mers | 0.0741 % of ANNNNAAN 8-mers | 0.0561 % of ANNNNAAN 8-mers
25 | ACCAGAAG | 0.0137 % of ANNNNAAN 8-mers | 0.0167 % of ANNNNAAN 8-mers | 0.018 % of ANNNNAAN 8-mers | 0.0215 % of ANNNNAAN 8-mers
26 | AAGCGAAA | 0.0358 % of ANNNNAAN 8-mers | 0.0391 % of ANNNNAAN 8-mers | 0.0429 % of ANNNNAAN 8-mers | 0.0289 % of ANNNNAAN 8-mers
27 | ATTCAAAG | 0.281 % of ANNNNAAN 8-mers | 0.201 % of ANNNNAAN 8-mers | 0.314 % of ANNNNAAN 8-mers | 0.242 % of ANNNNAAN 8-mers
28 | ACACAAAG | 0.0309 % of ANNNNAAN 8-mers | 0.0196 % of ANNNNAAN 8-mers | 0.0418 % of ANNNNAAN 8-mers | 0.0305 % of ANNNNAAN 8-mers
29 | ACGTAAAC | 0.0358 % of ANNNNAAN 8-mers | 0.0299 % of ANNNNAAN 8-mers | 0.0433 % of ANNNNAAN 8-mers | 0.0405 % of ANNNNAAN 8-mers
30 | AGTACAAG | 0.029 % of ANNNNAAN 8-mers | 0.0253 % of ANNNNAAN 8-mers | 0.0359 % of ANNNNAAN 8-mers | 0.0297 % of ANNNNAAN 8-mers
31 | ATTGGAAT | 0.141 % of ANNNNAAN 8-mers | 0.18 % of ANNNNAAN 8-mers | 0.0968 % of ANNNNAAN 8-mers | 0.0966 % of ANNNNAAN 8-mers
